Measurements taken from paper PMC7862700, “An all-to-all approach to the identification of sequence-specific readers for epigenetic DNA modifications on cytosine”.

Key:
Assay in all cases: DAPPL (digital affinity profiling via proximity ligation, sequencing); 10 mM Tris-HCl pH 7.5, 50 mM NaCl, 1 mM DTT, 4% glycerol, room temperature, 30 min; GST-TFs on glutathione beads, 16-mer random dsDNA library, 0.1% formaldehyde crosslink after washing; high values mean tight binding
Details in all cases: protein: recombinant; tags: N-terminal GST; dsDNA, one strand shown
ERF = target: T1, ERF (Homo sapiens, UniProt P50548 1-548)
T1 sequence: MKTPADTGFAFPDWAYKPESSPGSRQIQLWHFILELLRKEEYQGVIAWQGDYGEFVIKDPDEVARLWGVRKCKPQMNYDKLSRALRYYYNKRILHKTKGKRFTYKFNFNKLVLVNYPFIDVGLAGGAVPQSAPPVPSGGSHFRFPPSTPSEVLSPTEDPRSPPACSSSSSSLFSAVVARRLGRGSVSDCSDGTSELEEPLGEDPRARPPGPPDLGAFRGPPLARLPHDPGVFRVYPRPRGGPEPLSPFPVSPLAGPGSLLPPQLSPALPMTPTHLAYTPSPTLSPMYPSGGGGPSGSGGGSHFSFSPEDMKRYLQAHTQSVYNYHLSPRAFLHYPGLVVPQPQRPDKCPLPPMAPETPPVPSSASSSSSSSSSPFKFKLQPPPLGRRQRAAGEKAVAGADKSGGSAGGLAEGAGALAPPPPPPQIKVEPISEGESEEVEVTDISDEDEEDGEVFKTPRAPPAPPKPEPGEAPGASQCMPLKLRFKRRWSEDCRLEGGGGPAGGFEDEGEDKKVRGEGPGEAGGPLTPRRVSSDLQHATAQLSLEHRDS
Procedure, shortened: (§1)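 Binding signal is defined as a hexamer's read frequency for one factor over its frequency for the tag-only sample. To obtain reads, GST-fused human transcription factors were expressed in yeast, captured on glutathione beads, barcoded with DNA and pooled with that sample. Pools met 200 nmole of a 16-mer random double-stranded DNA library in Tris/NaCl/DTT/glycerol buffer for 30 min at room temperature before washing, 0.1% formaldehyde crosslinking, proximity ligation (BsaI/T4 ligase, 1 h, 37 °C), PCR and Illumina NextSeq500 sequencing.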

ETV3L = target: T2, ETV3L (Homo sapiens, UniProt Q6ZN32 1-361)
T2 sequence: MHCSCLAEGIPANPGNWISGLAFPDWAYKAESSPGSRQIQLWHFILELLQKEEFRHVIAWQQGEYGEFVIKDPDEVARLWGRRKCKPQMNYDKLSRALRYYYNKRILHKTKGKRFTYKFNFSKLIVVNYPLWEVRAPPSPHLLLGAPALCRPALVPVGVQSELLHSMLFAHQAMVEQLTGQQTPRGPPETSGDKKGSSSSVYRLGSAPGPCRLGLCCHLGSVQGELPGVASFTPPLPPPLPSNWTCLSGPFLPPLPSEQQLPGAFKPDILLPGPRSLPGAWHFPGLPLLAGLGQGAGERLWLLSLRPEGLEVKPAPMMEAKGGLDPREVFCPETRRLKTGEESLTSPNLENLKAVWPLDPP
Procedure, shortened: as §1

ETS2 = target: T3, ETS2 (Homo sapiens, UniProt P15036 1-469)
T3 sequence: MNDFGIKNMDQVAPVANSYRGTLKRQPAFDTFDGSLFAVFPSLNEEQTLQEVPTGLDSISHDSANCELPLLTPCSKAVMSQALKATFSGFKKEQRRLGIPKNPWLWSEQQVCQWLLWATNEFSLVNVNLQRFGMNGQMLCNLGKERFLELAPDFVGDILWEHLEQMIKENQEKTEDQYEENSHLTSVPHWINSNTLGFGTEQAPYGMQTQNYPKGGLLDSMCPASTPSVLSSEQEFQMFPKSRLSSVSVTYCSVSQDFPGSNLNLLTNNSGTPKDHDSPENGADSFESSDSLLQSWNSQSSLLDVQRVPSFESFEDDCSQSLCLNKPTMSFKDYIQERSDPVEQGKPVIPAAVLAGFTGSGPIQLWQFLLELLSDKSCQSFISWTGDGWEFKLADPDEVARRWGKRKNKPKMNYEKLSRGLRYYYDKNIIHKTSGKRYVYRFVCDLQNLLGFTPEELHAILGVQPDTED
Procedure, shortened: as §1

SPDEF = target: T4, SPDEF (Homo sapiens, UniProt O95238 1-335)
T4 sequence: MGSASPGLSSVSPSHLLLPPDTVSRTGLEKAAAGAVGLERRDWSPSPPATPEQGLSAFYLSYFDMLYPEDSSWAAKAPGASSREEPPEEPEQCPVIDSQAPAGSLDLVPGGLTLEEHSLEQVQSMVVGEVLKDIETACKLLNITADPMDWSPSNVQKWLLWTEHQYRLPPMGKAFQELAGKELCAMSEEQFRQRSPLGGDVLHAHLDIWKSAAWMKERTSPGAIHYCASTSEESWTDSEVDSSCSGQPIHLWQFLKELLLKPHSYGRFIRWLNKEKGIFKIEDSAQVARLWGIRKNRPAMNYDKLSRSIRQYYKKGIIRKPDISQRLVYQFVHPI
Procedure, shortened: as §1

ETV7 = target: T5, ETV7 (Homo sapiens, UniProt Q9Y603 1-341)
T5 sequence: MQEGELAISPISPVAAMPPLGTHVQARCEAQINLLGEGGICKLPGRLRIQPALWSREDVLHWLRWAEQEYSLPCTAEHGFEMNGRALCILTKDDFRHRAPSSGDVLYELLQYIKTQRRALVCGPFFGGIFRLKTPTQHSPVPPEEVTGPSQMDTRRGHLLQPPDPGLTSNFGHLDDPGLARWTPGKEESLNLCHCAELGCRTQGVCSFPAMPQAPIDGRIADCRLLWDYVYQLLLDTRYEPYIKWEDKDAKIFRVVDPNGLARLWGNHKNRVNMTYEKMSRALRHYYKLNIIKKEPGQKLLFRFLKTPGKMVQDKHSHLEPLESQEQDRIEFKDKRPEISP
Procedure, shortened: as §1

ELF5 = target: T6, ELF5 (Homo sapiens, UniProt Q9UKW6-2 1-255)
T6 sequence: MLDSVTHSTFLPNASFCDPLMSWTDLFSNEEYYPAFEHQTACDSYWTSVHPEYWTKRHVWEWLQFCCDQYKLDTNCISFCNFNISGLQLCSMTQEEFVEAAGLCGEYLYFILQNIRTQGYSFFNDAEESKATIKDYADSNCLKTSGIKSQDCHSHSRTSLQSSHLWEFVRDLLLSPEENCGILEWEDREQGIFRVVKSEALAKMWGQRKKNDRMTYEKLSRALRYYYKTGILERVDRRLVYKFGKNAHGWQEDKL
Procedure, shortened: as §1

ETV3 = target: T7, ETV3 (Homo sapiens, UniProt P41162-2 1-143)
T7 sequence: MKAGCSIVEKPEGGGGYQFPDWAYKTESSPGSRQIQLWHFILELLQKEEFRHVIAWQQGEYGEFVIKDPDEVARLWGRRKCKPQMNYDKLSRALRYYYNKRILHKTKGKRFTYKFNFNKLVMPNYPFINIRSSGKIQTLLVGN
Procedure, shortened: as §1

ETV6 = ETV6 (Homo sapiens, UniProt P41212 1-452)
Chain of ETV6 (P41212 whole entry): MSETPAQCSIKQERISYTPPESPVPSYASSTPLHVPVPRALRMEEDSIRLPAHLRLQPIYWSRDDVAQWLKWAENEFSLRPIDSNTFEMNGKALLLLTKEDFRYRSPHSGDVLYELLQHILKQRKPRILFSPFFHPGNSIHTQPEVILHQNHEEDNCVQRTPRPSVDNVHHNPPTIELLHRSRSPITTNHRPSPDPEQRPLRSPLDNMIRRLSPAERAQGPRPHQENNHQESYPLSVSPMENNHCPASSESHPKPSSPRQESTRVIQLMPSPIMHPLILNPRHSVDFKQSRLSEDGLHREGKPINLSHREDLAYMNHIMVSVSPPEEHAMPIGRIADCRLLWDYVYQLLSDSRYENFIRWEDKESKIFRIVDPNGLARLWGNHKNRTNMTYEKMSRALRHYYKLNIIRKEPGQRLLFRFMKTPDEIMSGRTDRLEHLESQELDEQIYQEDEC
Procedure, shortened: as §1

Sequence | binding signal (ERF) | binding signal (ETV3L) | binding signal (ETS2) | binding signal (SPDEF) | binding signal (ETV7) | binding signal (ELF5) | binding signal (ETV3) | binding signal (ETV6)
TTCTAA | 1.23 fold enrichment (6-mer frequency, TF over GST control) | 1.16 fold enrichment (6-mer frequency, TF over GST control) | 1.26 fold enrichment (6-mer frequency, TF over GST control) | 1.22 fold enrichment (6-mer frequency, TF over GST control) | 1.23 fold enrichment (6-mer frequency, TF over GST control) | 1.17 fold enrichment (6-mer frequency, TF over GST control) | 1.19 fold enrichment (6-mer frequency, TF over GST control) | 1.24 fold enrichment (6-mer frequency, TF over GST control)
ATACGG | 1.28 fold enrichment (6-mer frequency, TF over GST control) | 1.15 fold enrichment (6-mer frequency, TF over GST control) | 1.22 fold enrichment (6-mer frequency, TF over GST control) | 1.31 fold enrichment (6-mer frequency, TF over GST control) | 1 fold enrichment (6-mer frequency, TF over GST control) | 1.32 fold enrichment (6-mer frequency, TF over GST control) | 1.31 fold enrichment (6-mer frequency, TF over GST control) | 1.18 fold enrichment (6-mer frequency, TF over GST control)
CGGTTC | 1.21 fold enrichment (6-mer frequency, TF over GST control) | 1.17 fold enrichment (6-mer frequency, TF over GST control) | 1.21 fold enrichment (6-mer frequency, TF over GST control) | 1.63 fold enrichment (6-mer frequency, TF over GST control) | 1.17 fold enrichment (6-mer frequency, TF over GST control) | 1.33 fold enrichment (6-mer frequency, TF over GST control) | 1.3 fold enrichment (6-mer frequency, TF over GST control) | 1.4 fold enrichment (6-mer frequency, TF over GST control)
CCTCGG | 1.23 fold enrichment (6-mer frequency, TF over GST control) | 1.23 fold enrichment (6-mer frequency, TF over GST control) | 1.23 fold enrichment (6-mer frequency, TF over GST control) | 1.04 fold enrichment (6-mer frequency, TF over GST control) | 1.11 fold enrichment (6-mer frequency, TF over GST control) | 1.2 fold enrichment (6-mer frequency, TF over GST control) | 1.05 fold enrichment (6-mer frequency, TF over GST control) | 1.24 fold enrichment (6-mer frequency, TF over GST control)
TCTGTA | 1.16 fold enrichment (6-mer frequency, TF over GST control) | 1.24 fold enrichment (6-mer frequency, TF over GST control) | 1.27 fold enrichment (6-mer frequency, TF over GST control) | 1.26 fold enrichment (6-mer frequency, TF over GST control) | 1.03 fold enrichment (6-mer frequency, TF over GST control) | 1.17 fold enrichment (6-mer frequency, TF over GST control) | 1.25 fold enrichment (6-mer frequency, TF over GST control) | 1.18 fold enrichment (6-mer frequency, TF over GST control)
TGGTCC | 1.19 fold enrichment (6-mer frequency, TF over GST control) | 1.1 fold enrichment (6-mer frequency, TF over GST control) | 1.23 fold enrichment (6-mer frequency, TF over GST control) | 1.26 fold enrichment (6-mer frequency, TF over GST control) | 1.18 fold enrichment (6-mer frequency, TF over GST control) | 1.19 fold enrichment (6-mer frequency, TF over GST control) | 1.28 fold enrichment (6-mer frequency, TF over GST control) | 1.18 fold enrichment (6-mer frequency, TF over GST control)
GCTCAT | 1.31 fold enrichment (6-mer frequency, TF over GST control) | 1.19 fold enrichment (6-mer frequency, TF over GST control) | 1.26 fold enrichment (6-mer frequency, TF over GST control) | 1.12 fold enrichment (6-mer frequency, TF over GST control) | 1.23 fold enrichment (6-mer frequency, TF over GST control) | 1.19 fold enrichment (6-mer frequency, TF over GST control) | 1.15 fold enrichment (6-mer frequency, TF over GST control) | 1.21 fold enrichment (6-mer frequency, TF over GST control)
TTCGCA | 1.46 fold enrichment (6-mer frequency, TF over GST control) | 1.32 fold enrichment (6-mer frequency, TF over GST control) | 1.18 fold enrichment (6-mer frequency, TF over GST control) | 1.31 fold enrichment (6-mer frequency, TF over GST control) | 1.26 fold enrichment (6-mer frequency, TF over GST control) | 1.27 fold enrichment (6-mer frequency, TF over GST control) | 1.34 fold enrichment (6-mer frequency, TF over GST control) | 1.22 fold enrichment (6-mer frequency, TF over GST control)
ACCTCG | 1.2 fold enrichment (6-mer frequency, TF over GST control) | 1.22 fold enrichment (6-mer frequency, TF over GST control) | 1.11 fold enrichment (6-mer frequency, TF over GST control) | 1.06 fold enrichment (6-mer frequency, TF over GST control) | 1.21 fold enrichment (6-mer frequency, TF over GST control) | 1.06 fold enrichment (6-mer frequency, TF over GST control) | 1.1 fold enrichment (6-mer frequency, TF over GST control) | 1.09 fold enrichment (6-mer frequency, TF over GST control)
